Data: the supplement of paper PMC6555819

Legend:
Assay in all cases: PBM binding z-score (relative to random genomic background probes); higher = stronger binding; sequences stand for … in GC…GCGATTGACAGCGTAGAATGAAGG
[1] = system: PPARg:RXRa DBDmut IVT, anti-RXR (DBD mutation: RXRa K156A/R161A, NR concentration 270 nM, RXRa partner concentration 90 nM)
In short: (§1)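 Binding z-scores take random background probes as their reference. They come from custom Agilent 4×180K protein-binding microarrays incubated 1 h with ligand-free nuclear receptor dimers, with antibodies against each partner (one per run) detecting binding. Scanned fluorescence was regression-normalized.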

[2] = system: PPARg:RXRa IVT, anti-PPARg (NR concentration 270 nM, RXRa partner concentration 90 nM)
In short: as §1

[3] = system: PPARg DBDmut IVT, anti-PPARg (DBD mutation: PPARg1 K132A/R137A, NR concentration 270 nM)
In short: as §1

[4] = system: PPARg homodimer (NR concentration 180 nM)
In short: as §1

[5] = system: PXR:RXRa (NR concentration 270 nM, RXRa partner concentration 90 nM)
In short: as §1

[6] = system: PXR homodimer (NR concentration 270 nM)
In short: as §1

[7] = system: RARa:RXR (NR concentration 270 nM, RXRa partner concentration 90 nM)
In short: as §1

[8] = system: RARa homodimer (NR concentration 270 nM)
In short: as §1

[9] = system: RARb:RXRa (NR concentration 270 nM, RXRa partner concentration 90 nM)
In short: as §1

[10] = system: RARb homodimer (NR concentration 270 nM)
In short: as §1

[11] = system: RARg:RXRa (NR concentration 270 nM, RXRa partner concentration 90 nM)
In short: as §1

[12] = system: RARg homodimer (NR concentration 270 nM)
In short: as §1

[13] = system: RXRa DBDmut IVT, anti-RXR (DBD mutation: RXRa K156A/R161A, NR concentration 90 nM)
In short: as §1

[14] = system: RXRa homodimer (NR concentration 180 nM)
In short: as §1

[15] = system: THRa:RXRa (NR concentration 90 nM, RXRa partner concentration 90 nM)
In short: as §1

[16] = system: THRa homodimer (NR concentration 90 nM)
In short: as §1

[17] = system: VDR homodimer (NR concentration 270 nM)
In short: as §1

[18] = system: VDR:RXRa (NR concentration 270 nM, RXRa partner concentration 90 nM)
In short: as §1

Sequence | PBM binding z-score [1] | PBM binding z-score [2] | PBM binding z-score [3] | PBM binding z-score [4] | PBM binding z-score [5] | PBM binding z-score [6] | PBM binding z-score [7] | PBM binding z-score [8] | PBM binding z-score [9] | PBM binding z-score [10] | PBM binding z-score [11] | PBM binding z-score [12] | PBM binding z-score [13] | PBM binding z-score [14] | PBM binding z-score [15] | PBM binding z-score [16] | PBM binding z-score [17] | PBM binding z-score [18]
CGCACTAGGTCACCAGGACAGTGAAGAGGTTGGA | 8.2 | 8.52 | 2.13 | 1.92 | 1.29 | 0.413 | 2.48 | 0.466 | 4.12 | 3.34 | 4.53 | 5.06 | 1.09 | 3.23 | 3.34 | 2.35 | 1.14 | 
CGAACTAGGTCACCAGGGCAGTGAAGAGGTTGGA | 8.17 | 8.88 | 0.642 | 1.95 | 1.7 | -0.014 | 2.53 | 0.458 | 4.22 | 3.62 | 4.53 | 5.52 | 1.03 | 3.26 | 3.09 | 1.39 | 0.712 | 2.32
ATCTGTAGGTTAGGGTCATTCAGAAAGTAGGGAA | 2.86 | 3.74 | 2.08 | 3.23 | 4.42 | 2.1 | 5.21 | 2.2 | 3.58 | 3.65 | 4.2 | 3.96 | 2.35 | 5.32 | 4.19 | 3.53 | 4.36 | 
CGAACTTGGTCACCAGGACAGTGAAGAGGTTGGA | 1.74 | 2.17 | -0.841 | 0.157 | -0.0595 | -0.183 | 0.344 | -0.448 | 1.38 | 1.06 | 0.959 | 1.47 | -0.0208 | 0.727 | 1.63 | 0.644 | -0.0725 | 0.809
CGAACTAGCTCACCAGGACAGTGAAGAGGTTGGA | 0.166 | -0.411 | 0.212 | -0.0125 | -0.706 | -0.202 | -0.594 | -0.478 | -0.409 | 0.0882 | -0.448 | -0.336 | 0.0205 | -0.153 | 0.96 | 0.613 | -0.481 | -0.616
CGAAATAGGTCAAAGGACAGTGAAAGGCGACGTA | 7.36 | 7.35 | 0.994 | 2.41 | 2.34 | -0.0747 | 3.92 | 0.491 | 4.49 | 3.4 | 4.97 | 5.11 | 1.3 | 4.58 | 2.4 | -0.113 | 0.355 | 
CGAACTAGGTCAAAGGAAAGTGAAAGGCGACGTA | 7.92 | 8.23 | 1.64 | 0.636 | 0.854 | -0.0237 | 1.65 | 0.526 | 3.55 | 2.25 | 3.46 | 4.01 | 1.15 | 2.39 | 1.95 | 0.083 | 0.538 | 
CGAACTAGGTCAAAGTACAGTGAAAGGCGACGTA | 7.91 | 8.47 | 3.06 | 1.65 | 1.58 | -0.31 | 2.5 | -0.202 | 3.84 | 2.8 | 4.13 | 4.62 | 2 | 3.1 | 2.57 | 0.294 | 0.766 | 1.84
CGAACTAGGTCACCAGGAAAGTGAAGAGGTTGGA | 8.65 | 8.74 | 0.796 | 2.05 | 1.48 | -0.0939 | 2.37 | 0.814 | 4.29 | 3.18 | 4.45 | 5.45 | 1.53 | 3.53 | 2.91 | 1.04 | 0.43 | 
ATATGTAGGTTAGGGTCACTCAGAAAGTAGGGAA | 6.7 | 6.76 | 1.93 | 3.25 | 3.88 | 1.5 | 4.51 | 1.73 | 3.8 | 3.57 | 3.98 | 3.56 | 1.74 | 5.09 | 4.21 | 3.46 | 2.6 | 
CGAACTAGGACACCAGGACAGTGAAGAGGTTGGA | 6.02 | 5.32 | -0.0745 | 0.381 | -0.661 | -0.233 | -0.0962 | 0.279 | 0.552 | 0.545 | 0.367 | 0.797 | 0.0708 | 0.0879 | 1.83 | 1.24 | 0.472 | -0.285
ATATGTAGGTTAGGGTCATTCAGAAAGTAGGGAA | 6.61 | 6.95 | 3.49 | 3.86 | 4.66 | 2.12 | 5.52 | 2.73 | 3.34 | 3.49 | 4.11 | 3.21 | 2.68 | 5.53 | 3.97 | 3.55 | 4.01 | 4.7
CGAACTAGGTCATAGGACAGTGAAAGGCGACGTA | 7.81 | 8.5 | 0.801 | 1.9 | 1.2 | -0.212 | 2.17 | 0.173 | 3.5 | 2.66 | 3.62 | 3.88 | 1.21 | 3.11 | 2.64 | 0.357 | 0.417 | 1.47
CGGACTAGGTCACCAGGACAGTGAAGAGGTTGGA | 7.92 | 8.27 | 0.234 | 1.95 | 1.24 | -0.197 | 2.09 | -0.221 | 4.15 | 3.18 | 4.13 | 5.61 | 1 | 3.39 | 3.14 | 2.14 | 0.337 | 1.54
CGAATTAGGTCACCAGGACAGTGAAGAGGTTGGA | 8.17 | 8.71 | 2.04 | 2.36 | 1.78 | 0.578 | 2.92 | 0.711 | 4.52 | 3.77 | 4.66 | 5.28 | 1.56 | 3.42 | 3.98 | 2.96 | 0.575 | 2.06
CGAACTAGGTCCAAGGACAGTGAAAGGCGACGTA | 0.968 | 1.2 | -0.593 | -0.32 | -0.326 | -0.337 | -0.0342 | -0.625 | 0.398 | 0.38 | 0.00598 | 0.386 | 0.946 | 0.00981 | 1.39 | 0.672 | -0.041 | 
ATATGTAGGTTAGGGTCATTTAGAAAGTAGGGAA | 6.56 | 6.66 | 2.64 | 3.47 | 4.23 | 1.89 | 4.82 | 1.85 | 3.33 | 3.38 | 3.86 | 2.8 | 2.29 | 5.07 | 4.06 | 3.22 | 3.84 | 4.26
CGAACTAGGTCACCAGGACCGTGAAGAGGTTGGA | 8.24 | 8.31 | 0.567 | 1.94 | 1.19 | -0.498 | 2.08 | -0.00105 | 4.08 | 3.25 | 4.44 | 5.18 | 1.08 | 3.5 | 2.89 | 1.07 | 0.39 | 
ATATGTAGGTCAGGGTCATTCAGAAAGTAGGGAA | 7.87 | 8.62 | 2.1 | 3.22 | 4.42 | 1.93 | 5.05 | 2.85 | 4.49 | 4.5 | 5.21 | 5.33 | 2.58 | 5.76 | 4 | 2.37 | 4.27 | 5.08
CGAAATAGGTCACCAGGACAGTGAAGAGGTTGGA | 7.94 | 8.03 | 1.09 | 1.95 | 2.67 | 0.221 | 3.82 | 1.35 | 4.78 | 3.91 | 5.54 | 5.96 | 0.868 | 5.18 | 3.12 | 0.942 | 0.687 | 
CGAACTAGGTCAAAGGACAGTAAAAGGCGACGTA | 8.07 | 8.42 | 0.249 | 1.7 | 1.14 | 0.0773 | 2.09 | 0.769 | 4.06 | 2.85 | 4.05 | 4.79 | 1.33 | 3.25 | 2.75 | 0.556 | 0.392 | 
ATATGTAGATTAGGGTCATTCAGAAAGTAGGGAA | 1.94 | 2.96 | 1.38 | 2.2 | 3.84 | 1.24 | 4.48 | 1.28 | 2.92 | 3.09 | 3.47 | 2.29 | 2.09 | 4.53 | 3.9 | 2.95 | 3.14 | 4.06
CGAACTAGGTCACCACGACAGTGAAGAGGTTGGA | 8.39 | 9 | 4.26 | 2.32 | 1.46 | -0.289 | 2.78 | 0.591 | 4.21 | 3.15 | 4.59 | 5.39 | 1.66 | 3.31 | 3.02 | 1.16 | 0.592 | 2.04
CGAACTAGGTCAAAGGACAGAGAAAGGCGACGTA | 8.13 | 8.31 | 4.05 | 1.87 | 1.26 | -0.306 | 2.31 | 0.114 | 3.88 | 2.7 | 4.29 | 4.46 | 1.73 | 3.38 | 2.44 | 0.0564 | 0.391 | 1.54
CGAACTAGGTCACCGGGACAGTGAAGAGGTTGGA | 7.85 | 9.13 | 0.892 | 2.28 | 1.79 | -0.271 | 3.2 | 0.436 | 4.33 | 3.62 | 4.73 | 5.23 | 1.41 | 3.62 | 3.75 | 1.79 | 0.333 | 
CGAACTAGGTCACCAGGTCAGTGAAGAGGTTGGA | 8.35 | 8.61 | 0.92 | 2.94 | 3.16 | 0.301 | 4.36 | 1.02 | 4.61 | 4.64 | 5.69 | 6.17 | 1.7 | 4.83 | 3.89 | 2.72 | 1.52 | 
CGAACTAGGTCAGAGGACAGTGAAAGGCGACGTA | 7.39 | 7.68 | -0.191 | 1.33 | 0.248 | -0.238 | 0.823 | -0.0193 | 3.36 | 2.41 | 2.82 | 3.91 | 0.547 | 1.54 | 1.76 | 0.433 | -7.91e-05 | 
